Laboratory results as given in ChEMBL document CHEMBL1157539, “Thousands of chemical starting points for antimalarial lead identification” (Nature, 2010).

Columns and labels:
Assay type in all cases: functional
Plasmodium falciparum [1] = experiment: GSK_TCMDC: Inhibition of Plasmodium falciparum 3D7 in whole red blood cells, using parasite LDH activity as an index of growth. Test compounds present at 2uM
Plasmodium falciparum [2] = experiment: GSK_TCMDC: Inhibition of Plasmodium falciparum Dd2 in whole red blood cells, using parasite LDH activity as an index of growth. Test compounds present at 2uM
HepG2 = experiment: GSK_TCMDC: Percent inhibition of human HepG2 cell line. Test compounds present at 10uM.

SMILES | Inhibition (Plasmodium falciparum [1]) [%] | Inhibition (Plasmodium falciparum [2]) [%] | Inhibition (HepG2) [%]
Cc1ccc(CC(C)(C)NCC(O)c2cccc(C(F)(F)F)c2)cc1.O=C(O)/C=C/C(=O)O (configuration not stated) | 97 | 92 | 19
O=C(NC1CCC(CN2CCC(c3c[nH]c4ccccc34)CC2)CC1)NC12CC3CC(CC(C3)C1)C2 (configuration not stated) | 96 | 46 | 37
CCCCn1c(C)c(C(=O)OCC)c2cc(OC(C)=O)c(Br)cc21 | 98 | 79 | 0
Br.CC[C@H]1CN2CC[C@H]1C[C@H]2[C@H](O)c1ccnc2ccc(C#N)cc12 | 100 | 55 | 0
Cc1[nH]c2ccc(NS(C)(=O)=O)cc2c1C1CCN(CC2CCN(C(=O)/C=C/c3ccc(Cl)c(Cl)c3)CC2)CC1 | 99 | 83 | 15
O=C(NC1CCC(CN2CCC(c3c[nH]c4ccccc34)CC2)CC1)c1csc(-c2ccc(C(F)(F)F)cc2Cl)n1 (configuration not stated) | 99 | 75 | 32
CN(c1cc(NC(=O)c2ccc(F)cc2)ccn1)C1CCN(Cc2ccc(C#N)cc2)CC1.O=C(O)C(F)(F)F | 87 | 54 | 13
COCC(=O)N(Cc1ccccc1-c1cccc(CNCCc2ccccc2)c1)C1CCN(Cc2ccccc2)CC1.O=C(O)C(F)(F)F | 93 | 36 | 21
CC[C@H]1CN2CC[C@H]1C[C@H]2[C@H](O)c1cc(-c2cccc(C)c2)nc2ccc(OC)cc12.Cl | 100 | 100 | 15
